Measurements published in PubChem BioAssay (NCI).
“And” between values parts separate entries of the source, which are not always exact repeats. Identical values can stand only once. This is part of a sample that, as a whole, favours compounds with a hit. Of some 83,000 tested, about 20% had one in any assay.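 Cells were grown in 96-well plates and exposed to the test compound at a single concentration for 48 hours; results are reported as percent growth, with values below 10 considered active.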 The source made the active and inactive calls.

Experiments:
Experiment in all cases: NCI-60 one-dose screen, 48 h (100 = growth as untreated, 0 = no growth, -100 = all killed)
Conditions in all cases: 10 µM
[1] = test system: NCI-H23 lung
[2] = test system: NCI-H226 lung
[3] = test system: NCI-H322M lung
[4] = test system: HOP-62 NSCLC
[5] = test system: NCI-H460 lung
[6] = test system: HOP-92 NSCLC
[7] = test system: NCI-H522 lung
[8] = test system: A549/ATCC NSCLC
[9] = test system: 786-0 renal
[10] = test system: COLO 205 colon
[11] = test system: DU-145 prostate
[12] = test system: K-562 leukemia
[13] = test system: MALME-3M melanoma
[14] = test system: MDA-MB-231 breast
[15] = test system: RXF 393 renal
[16] = test system: SF-268 CNS
[17] = test system: SF-295 CNS
[18] = test system: SF-539 CNS
[19] = test system: UACC-257 melanoma
[20] = test system: M14 melanoma

Measured: growth

Oc1ccccc1-c1ccccc1
inactive: [1] 98.9% and 104% | [2] 104% and 99.3% | [3] 91.5% and 109% | [4] 101% and 103% | [5] 104% | [6] 98.7% and 112% | [7] 95.2% | [8] 100% and 95.8% | [9] 105% | [10] 110% and 112% | [11] 103% and 113% | [12] 93.2% and 97.2% | [13] 99.1% and 106% | [14] 95% | [15] 99% and 106% | [16] 98% and 104% | [17] 105% and 112% | [18] 103% | [19] 97.6% and 97.1% | [20] 113%

O=[N+]([O-])c1cc[n+]([O-])c2ccccc12
active: [1] -72.1% | [2] -17.8% | [3] -18.3% | [4] -47.9% | [5] -58.4% | [6] -41.6% | [7] -61.6% | [8] -25.1% | [9] -49.2% | [10] -74.9% | [12] 0.325% | [13] -69% | [14] -45.1% | [15] -87.1% | [16] 3.65% | [17] -17.7% | [18] -35% | [19] -47.1% | [20] -92.9%

COC12C(COC(N)=O)C3=C(C(=O)C(C)=C(N)C3=O)N1CC1C2N1C (stereo unspecified)
active: [1] 6.66% | [5] -6.38% | [6] -0.595% | [11] -3.38%
inactive: [2] 64.2% | [3] 30% | [4] 32.3% | [7] 17.7% | [8] 47.5% | [9] 31.1% | [10] 46.2% | [12] 50.1% | [13] 31.4% | [14] 93.9% | [15] 46% | [16] 45.8% | [17] 17.3% | [18] 19.8% | [19] 16.6% | [20] 28.4%

Cc1cc([N+](=O)[O-])c2ccccc2[n+]1[O-]
active: [1] -25.5% and -33.7% | [2] -4.63% and -12.9% | [3] -15.3% and -45.7% | [4] -20.4% and -36.8% | [5] -26.5% and -38.4% | [6] -8.69% and -36.2% | [7] -38.1% and -83% | [8] -23.4% and -36.1% | [9] -31.9% and -30.8% | [10] -63.1% and -95.1% | [11] -35.9% and -37% | [12] 1.04% and -22.1% | [13] -20.8% and -41% | [14] -17.4% and -36.7% | [15] -51.4% and -66.4% | [16] -12.7% and -10.4% | [17] -21% and -59% | [18] -49.2% and -61.6% | [19] 8.15% and -28% | [20] -80.7% and -70.6%

Cn1c(O)c(N=O)c(=O)n(C)c1=O
inactive: [1] 94.4% and 95.1% | [2] 93.3% and 103% | [3] 97.1% and 101% | [4] 101% and 90.9% | [5] 110% and 102% | [6] 101% and 85.9% | [7] 91% and 74.7% | [8] 107% and 98.1% | [9] 104% and 93.3% | [10] 110% and 111% | [11] 98.1% and 106% | [12] 94.1% and 95.2% | [13] 99.1% and 107% | [14] 107% and 101% | [15] 107% and 115% | [16] 92.8% and 97.5% | [17] 102% and 93.7% | [18] 102% and 90.7% | [19] 99.3% and 95.7% | [20] 111% and 102%

O=[N+]([O-])c1ccc(Br)c([N+](=O)[O-])c1
active: [7] -28.5% | [10] 0.504%
inactive: [1] 108% | [2] 101% | [3] 115% | [4] 115% | [5] 94.8% | [6] 109% | [8] 104% | [9] 108% | [11] 93.4% | [12] 34.6% | [13] 68.6% | [14] 88.9% | [15] 102% | [16] 96.8% | [17] 108% | [18] 98.7% | [19] 74.3% | [20] 79.9%

COC12c3c(C)cc(O)c4c(=O)occ(c34)C(=O)C1C13COC(=O)c4c(O)cc(C)c(c41)C(=O)C2C3OC(C)=O (stereo unspecified)
active: [6] -9.88%
inactive: [1] 99.7% | [2] 100% | [3] 95.4% | [4] 82.3% | [5] 97.9% | [8] 107% | [9] 95.7% | [10] 103% | [11] 113% | [12] 97.8% | [13] 92.7% | [14] 100% | [15] 115% | [16] 100% | [18] 95.9% | [19] 106%

COc1cc(/C=C(/C)[N+](=O)[O-])ccc1O
inactive: [1] 61.1% and 81.4% | [2] 86.7% and 91% | [3] 66.7% and 91.5% | [4] 55.6% and 47.6% | [5] 43% and 21.5% | [6] 41.3% | [8] 57.4% and 48.9% | [10] 60.8% and 47.9% | [11] 21.7% and 17.1% | [14] 66.3% and 50.5% | [16] 47.5% and 87.3% | [17] 99.2% | [18] 57.2% and 20.3% | [20] 39.6%
50% (inactive) and -13.4% (active): [9]
active: [7] -78.2% and -84.9% | [12] 2.31% and 1.66% | [15] -57.5% and -94.8%
18.2% (inactive) and -56% (active): [19]
40% (inactive) and 1.16% (active): [13]

COC1CC2C=C(C)/C=C/C=C/C(=O)NC(c3ccccc3)C/C=C/CCC(O)CC(=O)C2=C1O (stereo unspecified)
active: [1] -73.5% | [2] -61.6% | [3] -92.8% | [4] -91.6% | [5] -73.3% | [6] -86.6% | [8] -82.7% | [9] -94.3% | [10] -79.1% | [11] -85.6% | [12] -52.2% | [13] -84.5% | [14] -74.8% | [15] -90.6% | [16] -78.3% | [17] -89.3% | [18] -99.4% | [20] -95.7%

COc1cc([N+](=O)[O-])c2ncccc2c1[N+](=O)[O-]
active: [7] -47.9%
inactive: [1] 73.4% | [2] 77.1% | [3] 103% | [4] 105% | [5] 87.3% | [6] 95.7% | [8] 97.9% | [9] 77.7% | [10] 86.1% | [11] 98.4% | [12] 29.4% | [13] 114% | [14] 78.2% | [15] 59.4% | [16] 52.6% | [17] 94.3% | [18] 13% | [19] 50.4% | [20] 65.8%

[Cl][Sn]([c]1ccccc1)([c]1ccccc1)[c]1ccccc1
active: [1] -71.6% | [2] -62% | [3] -89.5% | [4] -88.4% | [5] -66% | [6] -85.6% | [7] -82.2% | [8] -93.6% | [9] -93.4% | [10] -92.5% | [11] -84.3% | [12] 0.0368% | [13] -64% | [15] -81.5% | [16] -79.2% | [17] -62.1% | [18] -89.5% | [19] -93.9% | [20] -76%

O=c1[nH]c2ccccc2n1C1CCN(CCCC(c2ccc(F)cc2)c2ccc(F)cc2)CC1
52.9% (inactive) and -40.4% (active): [15]
84% (inactive) and -30.2% (active): [4]
-27.7% (active) and 24.7% (inactive): [19]
active: [5] -0.452% and 2.65% | [9] -43.7% and -57.1% | [10] -50.3% and -70.3% | [12] -62.4% and -55.3% | [13] -8.01% and -56.3%
inactive: [1] 59.8% and 38% | [2] 92.1% and 61.6% | [3] 64.2% and 67.5% | [7] 62.3% and 33.6% | [8] 39.5% and 10.9% | [11] 56.7% and 53.3% | [14] 40% and 45.2% | [16] 23.6% and 70.8% | [20] 14.9%
77.3% (inactive) and -66.9% (active): [18]
6.63% (active) and 25.3% (inactive): [17]
-42.3% (active) and 27.1% (inactive): [6]

CCOP(=O)(OCC)/C(C#N)=C/c1ccc(Br)cc1
inactive: [1] 92.9% | [2] 96.2% | [3] 105% | [4] 89.7% | [5] 104% | [6] 69.6% | [7] 89.7% | [8] 102% | [9] 104% | [10] 109% | [11] 107% | [13] 107% | [14] 106% | [16] 95.2% | [17] 106% | [18] 95.9% | [19] 93.7% | [20] 98.4%

C=NCC#N
inactive: [1] 97.8% and 97.9% | [2] 107% and 99.3% | [3] 107% and 118% | [4] 93.2% and 93.4% | [5] 102% and 120% | [6] 97.6% | [7] 68.8% and 103% | [8] 110% and 104% | [9] 99.4% and 103% | [10] 113% and 111% | [11] 109% | [12] 91.2% and 107% | [13] 95.6% and 111% | [14] 100% and 112% | [15] 111% and 101% | [16] 103% and 102% | [17] 98.3% and 124% | [18] 88.4% and 99.3% | [19] 114% and 103% | [20] 94.2%
